PubChem BioAssay (NCI)
The panel holds about 83,000 compounds, 20% with a hit somewhere; the sample as a whole holds those more often.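 The test compound was applied at a single concentration to cells in 96-well plates for 48 hours, and percent growth was recorded.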 Calls of active or inactive are those of the source. Rule for the calls: active = growth percent below 10; inactive = the rest.

Assays:
Test in all cases: NCI-60 one-dose screen, 48 h (100 = growth as untreated, 0 = no growth, -100 = all killed)
Conditions in all cases: 10 µM unless noted
DU-145 prostate = tested on: DU-145 prostate
K-562 leukemia = tested on: K-562 leukemia
MALME-3M melanoma = tested on: MALME-3M melanoma
MDA-MB-231 breast = tested on: MDA-MB-231 breast
RXF 393 renal = tested on: RXF 393 renal
SF-268 CNS = tested on: SF-268 CNS
SF-295 CNS = tested on: SF-295 CNS
SF-539 CNS = tested on: SF-539 CNS
UACC-257 melanoma = tested on: UACC-257 melanoma
M14 melanoma = tested on: M14 melanoma
HCT-15 colon = tested on: HCT-15 colon
HT29 colon = tested on: HT29 colon
SNB-75 CNS = tested on: SNB-75 CNS
SNB-19 CNS = tested on: SNB-19 CNS
U251 CNS = tested on: U251 CNS
PC-3 prostate = tested on: PC-3 prostate
SK-MEL-5 melanoma = tested on: SK-MEL-5 melanoma
UACC-62 melanoma = tested on: UACC-62 melanoma
LOX IMVI melanoma = tested on: LOX IMVI melanoma
SK-MEL-28 melanoma = tested on: SK-MEL-28 melanoma

Measured: growth

C=C1C(=O)O[C@H]2[C@H]1CC/C(CNC(=O)/C=C/c1cc(OC)c(OC)c(OC)c1)=C\CC[C@@]1(C)O[C@@H]21
active: DU-145 prostate 7.86% | K-562 leukemia -9.87% | MALME-3M melanoma -36.6% | MDA-MB-231 breast 5.65% | RXF 393 renal -88% | SF-539 CNS -36% | UACC-257 melanoma -26.1% | M14 melanoma -32.3% | HCT-15 colon 1.96% | HT29 colon -66.4% | UACC-62 melanoma -36.3% | LOX IMVI melanoma -88% | SK-MEL-28 melanoma -32.7%
inactive: SF-268 CNS 28.1% | SF-295 CNS 50.4% | SNB-75 CNS 46.9% | SNB-19 CNS 46.9% | U251 CNS 25.9% | PC-3 prostate 37.1% | SK-MEL-5 melanoma 20.6%

CC1=C(C(=O)c2ccccc2)C(c2ccc3c(c2)OCO3)NC(=S)N1 (stereo not given)
active: SNB-75 CNS -1.4%
inactive: DU-145 prostate 78.7% | K-562 leukemia 24.6% | MALME-3M melanoma 54.5% | MDA-MB-231 breast 79.1% | RXF 393 renal 59.5% | SF-268 CNS 75.8% | SF-295 CNS 51.2% | SF-539 CNS 36.4% | UACC-257 melanoma 57.2% | M14 melanoma 34.6% | HCT-15 colon 33.7% | HT29 colon 18.5% | SNB-19 CNS 63.8% | U251 CNS 37.5% | PC-3 prostate 61.5% | SK-MEL-5 melanoma 28.2% | UACC-62 melanoma 51.6% | LOX IMVI melanoma 36.2% | SK-MEL-28 melanoma 70.9%

CC(C)n1nc(-c2ccc3oc(N)nc3c2)c2c(N)ncnc21
active: DU-145 prostate 2.37% | MALME-3M melanoma -40.7% | MDA-MB-231 breast -15.1% | RXF 393 renal -43.1% | SF-268 CNS -1.05% | SF-295 CNS -50.9% | SF-539 CNS -43.7% | UACC-257 melanoma -27.8% | M14 melanoma -18.8% | HCT-15 colon 0.972% | HT29 colon 4.07% | SNB-75 CNS -51.4% | SNB-19 CNS 0.364% | U251 CNS 1.15% | PC-3 prostate 0.237% | SK-MEL-5 melanoma -40.3% | UACC-62 melanoma -45% | LOX IMVI melanoma -16.4% | SK-MEL-28 melanoma -24%
inactive: K-562 leukemia 18.3%

O=C(CSc1nnc(-c2cc(-c3ccc(Cl)cc3)nc3ccccc23)n1-c1ccccc1)Nc1ccc(Cl)cc1
inactive: DU-145 prostate 107% | K-562 leukemia 85.1% | MALME-3M melanoma 107% | MDA-MB-231 breast 89.7% | RXF 393 renal 118% | SF-268 CNS 94% | SF-295 CNS 99.5% | SF-539 CNS 111% | UACC-257 melanoma 96.2% | M14 melanoma 109% | HCT-15 colon 97% | HT29 colon 104% | SNB-75 CNS 94.2% | SNB-19 CNS 94.5% | U251 CNS 98.7% | PC-3 prostate 80.3% | SK-MEL-5 melanoma 101% | UACC-62 melanoma 87.1% | LOX IMVI melanoma 95.8% | SK-MEL-28 melanoma 103%

CCOC(=O)CC1C(CNC(=O)NC)OC(n2cnc3c(NC(=O)Nc4ccccc4)ncnc32)C1O[Si](C)(C)C(C)(C)C (stereo not given)
inactive: DU-145 prostate 63.3% | K-562 leukemia 58.7% | MALME-3M melanoma 55.3% | MDA-MB-231 breast 50.8% | SF-268 CNS 58.6% | SF-295 CNS 16% | SF-539 CNS 52.6% | UACC-257 melanoma 87.5% | M14 melanoma 67.3% | HCT-15 colon 55.7% | HT29 colon 27% | SNB-75 CNS 63.4% | SNB-19 CNS 93.9% | U251 CNS 34% | PC-3 prostate 47% | SK-MEL-5 melanoma 58.3% | UACC-62 melanoma 80.4% | LOX IMVI melanoma 50.5% | SK-MEL-28 melanoma 83.9%
active: RXF 393 renal -45.2%

COC(=O)c1ccc(-n2cc(CCCOS(=O)(=O)c3ccc(F)cc3)nn2)cc1
inactive: DU-145 prostate 107% | K-562 leukemia 95.5% | MALME-3M melanoma 98.6% | MDA-MB-231 breast 106% | RXF 393 renal 105% | SF-268 CNS 98.6% | SF-295 CNS 102% | SF-539 CNS 96.7% | UACC-257 melanoma 97.2% | M14 melanoma 104% | HCT-15 colon 98.1% | HT29 colon 101% | SNB-75 CNS 94.5% | SNB-19 CNS 93.9% | U251 CNS 96.7% | PC-3 prostate 93.4% | SK-MEL-5 melanoma 103% | UACC-62 melanoma 92.5% | LOX IMVI melanoma 98.4% | SK-MEL-28 melanoma 101%

CN(C)C(=O)OCc1ccc2c(Cl)cc(Cl)c(O)c2n1
inactive: DU-145 prostate 39.7% | K-562 leukemia 20% | MALME-3M melanoma 46% | MDA-MB-231 breast 54.6% | RXF 393 renal 67.6% | SF-268 CNS 25.8% | SF-295 CNS 34.5% | SF-539 CNS 26.1% | UACC-257 melanoma 48.5% | M14 melanoma 12.6% | HCT-15 colon 22.8% | HT29 colon 94% | SNB-75 CNS 48% | SNB-19 CNS 29.7% | U251 CNS 18.5% | PC-3 prostate 46.4% | SK-MEL-5 melanoma 27.4% | LOX IMVI melanoma 15.9% | SK-MEL-28 melanoma 42.2%
active: UACC-62 melanoma -4.4%
